Source: PubChem BioAssay AID1159580 (chemical genetic matrix, 2015)
Values joined by “and” are separate entries in the source; they are usually repeats but may differ in a detail not shown here. Equal values may be shown once. Screen size: about 5,500 compounds; about 2,000 (36%) were called active. About 18% were inconclusive and are not listed. Rule as the data show it: active = normalized growth mostly below about 0.91 (no sharp cut-off); inconclusive = no clear call, values can overlap the other calls; inactive = mostly above about 0.92. Some of the results follow.

Test: chemical genetic growth profiling, strain panel (AID 1159580);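 also: tested at 20 µM; growth read once vehicle control cultures reached saturation at 30 °C; 1 = growth at the plate median or of vehicle wells; lower values mean less growth of the strain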
Conditions: S. cerevisiae deletion strains, growth OD

Measured: normalized growth

N[C@@H](CCC(=O)N[C@@H](CS)C(=O)NCC(=O)O)C(=O)O
inactive: locus YAL021C, strain ccr4, stronger effect = lower value 1 | locus YAL026C, strain drs2, stronger effect = lower value 1.04 | locus YAL030W, strain snc1, stronger effect = lower value 0.986 | locus YBL061C, strain skt5, stronger effect = lower value 1.01 | locus YBR009C, strain hhf1, stronger effect = lower value 0.988 | locus YBR021W, strain FUR4, stronger effect = lower value 1.05 | locus YBR023C, strain chs3, stronger effect = lower value 1.01 | locus YBR171W, strain sec66, stronger effect = lower value 0.981 | locus YBR229C, strain ROT2, stronger effect = lower value 1.01 | locus YBR231C, strain swc5, stronger effect = lower value 0.972 | locus YBR279W, strain paf1, stronger effect = lower value 1 | locus YCL011C, strain gbp2, stronger effect = lower value 1.01 | locus YCL016C, strain dcc1, stronger effect = lower value 1.02 | locus YCL029C, strain bik1, stronger effect = lower value 0.998 | locus YCL061C, strain MRC1, stronger effect = lower value 0.99 | locus YCL069W, strain vba3, stronger effect = lower value 1.01 | locus YCR088W, strain abp1, stronger effect = lower value 0.998 | locus YDL005C, strain med2, stronger effect = lower value 0.985 | locus YDL035C, strain GPR1, stronger effect = lower value 1.01 | locus YDL040C, strain nat1, stronger effect = lower value 0.989 | locus YDL074C, strain BRE1, stronger effect = lower value 0.987 | locus YDL101C, strain DUN1, stronger effect = lower value 0.991 | locus YDL185W, strain tfp1, stronger effect = lower value 0.947 | locus YDL192W, strain arf1, stronger effect = lower value 0.988 | locus YDR001C, strain nth1, stronger effect = lower value 0.993 | locus YDR069C, strain doa4, stronger effect = lower value 0.975 | locus YDR101C, strain arx1, stronger effect = lower value 0.992 | locus YDR137W, strain rgp1, stronger effect = lower value 1.03 | locus YDR159W, strain sac3, stronger effect = lower value 0.943 | locus YDR162C, strain NBP2, stronger effect = lower value 0.998 | locus YDR195W, strain ref2 0.927 | locus YDR297W, strain sur2, stronger effect = lower value 0.984 | locus YDR318W, strain mcm21, stronger effect = lower value 0.993 | locus YDR334W, strain swr1, stronger effect = lower value 0.998 | locus YDR335W, strain msn5, stronger effect = lower value 0.987 | locus YDR388W, stronger effect = lower value 0.998 | locus YDR392W, strain spt3, stronger effect = lower value 1 | locus YDR502C, strain sam2, stronger effect = lower value 0.987 | locus YEL003W, strain gim4, stronger effect = lower value 0.992 | locus YEL037C, strain rad23, stronger effect = lower value 0.995 | locus YEL061C, strain CIN8 (second series), stronger effect = lower value 0.996 | locus YEL061C, strain CIN8, stronger effect = lower value 0.991 | locus YER015W, strain faa2, stronger effect = lower value 1 | locus YER016W, strain bim1, stronger effect = lower value 1.02 | locus YER110C, stronger effect = lower value 0.971 | locus YER111C, strain swi4, stronger effect = lower value 1.01 | locus YER155C, strain BEM2 (second series), stronger effect = lower value 0.963 | locus YER155C, strain BEM2, stronger effect = lower value 0.998 | locus YER167W, strain BCK2, stronger effect = lower value 1 | locus YFR010W, strain ubp6, stronger effect = lower value 1 | locus YGL078C, strain dbp3, stronger effect = lower value 0.99 | locus YGL086W, strain mad1, stronger effect = lower value 0.987 | locus YGL167C, strain pmr1, stronger effect = lower value 0.988 | locus YGL173C, strain kem1, stronger effect = lower value 0.977 | locus YGL227W, strain vid30, stronger effect = lower value 0.992 | locus YGL240W, strain doc1, stronger effect = lower value 0.973 | locus YGL248W, strain PDE1, stronger effect = lower value 0.999 | locus YGL253W, strain hxk2, stronger effect = lower value 1.02 | locus YGR135W, strain pre9, stronger effect = lower value 0.978 | locus YGR252W, strain gcn5, stronger effect = lower value 0.995 | locus YHR013C, strain ard1, stronger effect = lower value 0.996 | locus YHR027C, strain rpn1, stronger effect = lower value 1.01 | locus YHR030C, strain SLT2, stronger effect = lower value 0.992 and 0.922 | locus YHR079C, strain IRE1 (second series), stronger effect = lower value 0.985 | locus YHR079C, strain IRE1, stronger effect = lower value 0.928 | locus YHR094C, strain hxt1, stronger effect = lower value 0.996 | locus YHR129C, strain ARP1, stronger effect = lower value 1 | locus YHR142W, strain chs7, stronger effect = lower value 1.03 | locus YHR200W, strain rpn10, stronger effect = lower value 0.981 | locus YIL066C, strain RNR3, stronger effect = lower value 1.01 | locus YIL073C, strain SPO22, stronger effect = lower value 0.952 | locus YIL125W, strain kgd1, stronger effect = lower value 0.996 | locus YIR030C, strain dcg1, stronger effect = lower value 0.991 | locus YJL092W, strain hpr5, stronger effect = lower value 0.998 | locus YJL095W, strain BCK1 (second series), stronger effect = lower value 1.01 | locus YJL095W, strain BCK1, stronger effect = lower value 0.97 and 1.03 | locus YJL115W, strain asf1, stronger effect = lower value 0.972 | locus YJL129C, strain trk1, stronger effect = lower value 0.975 | locus YJL134W, strain LCB3, stronger effect = lower value 0.995 | locus YJL154C, strain vps35, stronger effect = lower value 0.998 | locus YJL164C, strain tpk1, stronger effect = lower value 1.01 | locus YJL166W, strain qcr8, stronger effect = lower value 0.973 | locus YJL168C, strain set2, stronger effect = lower value 0.994 | locus YJL187C, strain SWE1 (second series), stronger effect = lower value 0.987 | locus YJR043C, strain POL32, stronger effect = lower value 0.992 | locus YJR066W, strain TOR1, stronger effect = lower value 0.923
